Sampled rows, rich in hits. Any-hit rate of the full collection: about 0.43%.
GAA inh: blocks human lysosomal alpha-glucosidase; P10253; 200,000 tested, 0.005% active; purified human GAA, 4-MU-alpha-glucoside fluorescence; AID 1466; Potency, µM (highest dose often 76.9 µM), without a hit: top-dose activity change, negative = inhibition, usual class: inhibitors;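 further: potency means the concentration at half of the fitted maximal effect; plate controls were uninhibited enzyme wells for no effect and no-enzyme background for full effect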
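Activity normalized between no-enzyme (basal) and enzyme-only wells. Conditions: 4 nM human enzyme, 400 uM fluorogenic substrate, citrate/phosphate pH 5.0 with Tween-20, 20 min room temperature, compounds up to 77 uM.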
aGal spleen mod: alpha-galactosidase A (human) modulation | AID 2107 | P06280 | human spleen homogenate, 4MU-alpha-Gal fluorescence, 40 min | Potency, µM (titrated, usually from 80 µM), inactives show top-dose activity change, negative = inhibition, hits mostly inhibitors | 240,000 tested, 0.008% active;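 further: potency means the concentration at half of the fitted maximal effect; 0% = enzyme with vehicle and -100% = no enzyme basal signal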
Target sequence (P06280 32-429 limits assumed): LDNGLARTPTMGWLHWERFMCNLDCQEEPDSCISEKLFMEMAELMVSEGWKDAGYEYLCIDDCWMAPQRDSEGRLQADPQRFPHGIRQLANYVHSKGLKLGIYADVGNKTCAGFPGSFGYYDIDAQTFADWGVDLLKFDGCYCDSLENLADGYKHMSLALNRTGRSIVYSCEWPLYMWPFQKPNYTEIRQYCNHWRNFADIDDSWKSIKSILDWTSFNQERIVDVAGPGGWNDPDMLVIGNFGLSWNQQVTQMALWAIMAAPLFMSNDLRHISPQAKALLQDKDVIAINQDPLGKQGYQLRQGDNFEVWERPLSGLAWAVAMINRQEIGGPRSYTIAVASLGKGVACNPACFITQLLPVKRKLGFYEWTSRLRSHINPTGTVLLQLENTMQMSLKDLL
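Fluorogenic readout (Ex 365/Em 440 nm) of 4-methylumbelliferone released from 1 mM 4-MU-alpha-galactoside by spleen homogenate, 40 min at 37C, pH 5.0. Data normalized to no-enzyme and enzyme controls; Hill-equation AC50 from compound titrations.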
N370S GC mod: inhibits or activates N370S mutant glucocerebrosidase; N370S GC spleen homogenate, 4MU-glucoside fluorescence; Potency, µM (highest dose often 59.4 µM), for inactives: at the highest dose activity change, negative = inhibition, most hits filed as inhibitors; 330,000 tested, 0.092% active; AID 2101;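 further: potency means the concentration at half of the fitted maximal effect; 0% = full enzyme activity and -100% = no enzyme basal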
GAA spleen mod: inhibits or activates alpha-glucosidase in human spleen homogenate; human spleen homogenate, 4-MU-alpha-glucoside fluorescence; Potency, µM (titrated, usually from 79.9 µM), for inactives: top-dose activity change, negative = inhibition, actives largely listed as inhibitors; 240,000 tested, 0.006% active; AID 2112;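 further: potency means the concentration at half of the fitted maximal effect; 0% = enzyme with vehicle and -100% = no enzyme basal signal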
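Compounds were titrated against alpha-glucosidase in spleen homogenate at pH 5.0, with 1 mM 4-methylumbelliferyl substrate for 40 min at 37 C. Reactions were quenched with pH 10 NaOH/glycine and fluorescence measured.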
GAA glycogen mod: inhibitors or activators of human alpha-glucosidase glycogen cleavage | P10253 | Potency, µM (top dose mostly 76.4 µM), inactives show at the top dose activity change, negative = inhibition, usual class: inhibitors | 300,000 tested, 0.38% active | AID 2100 | recombinant GAA, glycogen substrate, Amplex Red glucose oxidase fluorescence;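 further: potency means the concentration at half of the fitted maximal effect; 0% = full enzyme reaction and -100% = no-enzyme basal signal; the screen sought inhibitors and activators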
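Recombinant human enzyme (4 nM); glycogen substrate; 37 C, 40 min, pH 5.0. Readout: coupled glucose oxidase/Amplex Red fluorescence.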
GLA inh pH 4.5: inhibitors of human alpha-galactosidase A at pH 4.5; P06280; purified enzyme, 4-MU-alpha-Gal fluorescence, pH 4.5; activity change, negative = inhibition, % at 105 µM; 230,000 tested, under 10 active; AID 1467;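 further: 0% = full activity with enzyme and -100% = basal without enzyme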
* hit, by the source's call; ! = a repeat was not active; [ ] = another dose, or the depositor's remark. The call rests on the fitted dose curve; in most records, active means well fitted curve in the direction sought with a large enough effect; inconclusive means small, poorly fitted or top-dose-only effect, or another doubt; inactive means no such curve, though single readings can be large; an effect the other way counts as inactive or inconclusive.

Results for C#CCOCCOCCOCCNc1nc(N2CCN(C(=O)CCCCCCCCCCNC(=O)[C@H]([C@@H](C)CC)n3cc(CCCCCN)nn3)CC2)nc(N2CCN(C(=O)CCCCCCCCCCNC(=O)[C@@H]([C@H](C)CC)n3cc(CCCCCN)nn3)CC2)n1 ?
N370S GC mod: 17.8µM*

Results for CC[C@@H](C)[C@H](NS(=O)(=O)c1cccc2ccccc12)C(=O)N[C@H](C=O)Cc1c[nH]c2ccccc12 ?
aGal spleen mod: 9.8%; N370S GC mod: -7.1%; GAA spleen mod: 6.0%

How did Cc1cc(O)c(N)c(C)c1Cl do in these assays?
GAA inh: -0.1%; aGal spleen mod: 0.6%; N370S GC mod: -5.2%; GAA spleen mod: 2.7%; GAA glycogen mod: 8.91µM*; GLA inh pH 4.5: 3.8[21.1 µM]

How did CC1(C)CC(=O)c2c(oc3cc(O)c(O)cc23)C1 do in these assays?
GAA inh: -5.0%; aGal spleen mod: 5.9%; N370S GC mod: -4.0%; GAA spleen mod: -6.0%; GAA glycogen mod: 7.94µM*; GLA inh pH 4.5: -1.1

What do the screens show for `Cc1ccc(Nc2nc(=O)c3cccnc3s2)cc1`?
GAA inh: 1.6%; aGal spleen mod: 6.1%; N370S GC mod: 0.3%; GAA spleen mod: 3.5%; GAA glycogen mod: -6.8%; GLA inh pH 4.5: 2.8

What do the screens show for `N#C/C(=C\c1ccc(O)c(O)c1)C(=O)N1CCCC1`?
GAA inh: -2.9%; aGal spleen mod: -19.2%; N370S GC mod: -27.0%; GAA spleen mod: -21.4%; GAA glycogen mod: 2.82µM*; GLA inh pH 4.5: -13.3

Results for COc1ccc(N2CCN(CC(=O)NC(=O)NCc3ccco3)CC2)cc1 ?
GAA inh: 2.4%; aGal spleen mod: -6.1%; N370S GC mod: 5.2%; GAA spleen mod: -2.6%; GAA glycogen mod: -2.2%; GLA inh pH 4.5: -11.4

What do the screens show for `N#Cc1c(N)nc(N)nc1Nc1ccc(Br)cc1`?
GAA inh: 0.5%; aGal spleen mod: -3.3%; N370S GC mod: -21.5%; GAA spleen mod: 6.0%; GAA glycogen mod: -0.8%; GLA inh pH 4.5: -1.4

How did CC(=C/c1ccccc1)/C=N/n1c(-c2ccco2)n[nH]c1=S do in these assays?
GAA inh: -14.6%; aGal spleen mod: -4.2%; N370S GC mod: 20.8%; GAA spleen mod: -1.0%; GAA glycogen mod: 24.9µM*; GLA inh pH 4.5: -13.1

Results for CCOC(=O)C1=C(c2ccccc2)NC(N)=NC1c1ccc(OCc2ccc(Cl)cc2)c(OC)c1 (stereo not drawn) ?
aGal spleen mod: -17.4%; N370S GC mod: 22.4µM*; GAA spleen mod: 1.9%; GAA glycogen mod: -5.0%; GLA inh pH 4.5: -14.1

Results for Nc1nc(-c2ccccc2)c(N=Nc2ccccc2Cl)s1 ?
GAA inh: -7.6%; aGal spleen mod: -4.2%; N370S GC mod: 10µM*; GAA spleen mod: -7.4%; GAA glycogen mod: 2.7%; GLA inh pH 4.5: -6.5

What do the screens show for `S=C(Nc1ccccc1)N1CCC(C2CCN(C(=S)Nc3ccccc3)CC2)CC1`?
GAA inh: 0.2%; aGal spleen mod: 4.5%; N370S GC mod: 5.7%; GAA spleen mod: -0.3%; GAA glycogen mod: -8.1%; GLA inh pH 4.5: -10.9

Results for CC[C@@]1([C@@H]2O[C@@H]([C@H]3O[C@@](O)(CO)[C@H](C)C[C@@H]3C)C[C@@H]2C)CC[C@@H]([C@]2(C)CCC3(C[C@H](O)[C@@H](C)[C@@H]([C@@H](C)[C@@H](OC)[C@H](C)C(=O)O)O3)O2)O1 (stereo partly drawn) ?
aGal spleen mod: 2.6%; N370S GC mod: -0.6%; GAA spleen mod: -9.3%

Results for Nc1cc(-c2ccccc2)ccc1O ?
GAA inh: -5.6%; aGal spleen mod: 1.1%; N370S GC mod: -7.2%; GAA spleen mod: -1.8%; GAA glycogen mod: 10µM*; GLA inh pH 4.5: 1.1

How did Cc1cc(I)ccc1Nc1c(C(=O)NOCC2CC2)cc(F)c(F)c1F do in these assays?
aGal spleen mod: 0.2%; N370S GC mod: -4.1%; GAA spleen mod: 7.4%

How did Cc1ccc([N+](=O)[O-])cc1Nc1nc(N2CCCC2)nc(N2CCCC2)n1 do in these assays?
N370S GC mod: -8.3%; GAA glycogen mod: 31.6µM*

What do the screens show for `N#Cc1nc(Cc2ccccc2)oc1NCc1ccccc1`?
GAA inh: -4.2%; aGal spleen mod: -2.2%; N370S GC mod: 7.5%; GAA spleen mod: -4.8%; GAA glycogen mod: 50.1µM*; GLA inh pH 4.5: -7.5

What do the screens show for `COC(=O)CSc1cc([N+](=O)[O-])ccc1NC(=O)OC`?
GAA inh: inconclusive; aGal spleen mod: 35.5µM*; N370S GC mod: -2.9%; GAA spleen mod: -24.3%; GAA glycogen mod: 5.4%; GLA inh pH 4.5: 4.8

How did COc1ccc(-c2nc3ncccn3c2Nc2ccc3c(c2)OCCO3)cc1 do in these assays?
GAA inh: -2.4%; aGal spleen mod: 8.0%; N370S GC mod: 8.7%; GAA spleen mod: 0.1%; GAA glycogen mod: inconclusive; GLA inh pH 4.5: 0.4

Results for Nc1cc(C(=O)O)ccc1Nc1ccccc1 ?
GAA inh: inconclusive; aGal spleen mod: 17.7%; N370S GC mod: 13.2%; GAA spleen mod: 3.3%; GAA glycogen mod: 12.5µM*; GLA inh pH 4.5: 13.9

Results for C[C@H]([C@H](C)N1CC(=O)NC(=O)C1)N1CC(=O)NC(=O)C1 ?
aGal spleen mod: -2.7%; N370S GC mod: -4.5%; GAA spleen mod: 4.7%

What do the screens show for `CSCC[C@H](NC(=O)[C@H](CC(C)C)N1CCC(NC(=O)[C@@H](NC(=O)[C@H](Cc2ccccc2)NC(=O)[C@H](CO)NC(=O)[C@H](CC(=O)O)NC(=O)[C@@H](N)CCCCN)C(C)C)C1=O)C(N)=O` (stereo partly drawn)?
aGal spleen mod: 24.7%; N370S GC mod: -2.3%; GAA spleen mod: 5.0%

What do the screens show for `COc1ccc(OC)c(N=C2C(=O)Nc3ccccc32)c1`?
GAA inh: inconclusive; aGal spleen mod: 3.2%; N370S GC mod: -0.6%; GAA spleen mod: -2.0%; GAA glycogen mod: 31.4µM*; GLA inh pH 4.5: 0.3

Results for C/C(CC(=O)Nc1cc(Cl)ccc1Cl)=N\NC(N)=S ?
GAA inh: 0.6%; aGal spleen mod: -12.3%; N370S GC mod: -2.1%; GAA spleen mod: -5.1%; GAA glycogen mod: 9.92µM*; GLA inh pH 4.5: 1.0

How did CCCCC(=O)NNC(=S)NC(=O)c1ccc(C)cc1 do in these assays?
GAA inh: inconclusive; aGal spleen mod: 2.3%; N370S GC mod: -10.5%; GAA spleen mod: -11.5%; GAA glycogen mod: -29.4%; GLA inh pH 4.5: 7.7

Results for COc1cc(NS(=O)(=O)c2ccc([N+](=O)[O-])cc2)c2ncccc2c1 ?
aGal spleen mod: -2.1%; N370S GC mod: 16.5%; GAA spleen mod: 7.2%

What do the screens show for `COc1cc(N(C)C)cc(CN(C)CCc2ccc([N+](=O)[O-])cc2)c1O`?
aGal spleen mod: -14.8%; N370S GC mod: -9.4%; GAA spleen mod: -8.4%
